Several values for one entry are separate records, joined by “and”; a condition that tells them apart may be missing. Equal values may be shown once. Compounds without any hit were thinned out: in the full panel of roughly 83,000, 20% have a hit.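 Treatment: one concentration, 48 hours, 96-well format. Scoring: percent growth, with anything below 10 considered active.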 Activity calls are given as the source filed them.
The molecules below were run on ACHN renal (assay: NCI-60 one-dose screen, 48 h (100 = growth as untreated, 0 = no growth, -100 = all killed)). Details: 10 µM unless noted.
Experimental: Growth inhibition of the ACHN human tumor cell line is measured as a screen for anti-cancer activity. Cells are grown in 96 well plates and exposed to the test compound for 48 hours. Compounds are tested at a single concentration, which is 10^-5 M for most compounds. The reported endpoint is percent growth (GI% or GIPRCNT), where numbers from 0 - 100% represent growth inhibition, and numbers from -100% - 0 represent cell death. For example, a value of 40 represents 60% growth inhibition. A value of 0 means no net growth occurred over the course of the experiment. A value of -40 indicates 40% of cells at the beginning of the experiment died by the end of the experiment. A value of -100 means all cells are dead at the end of the experiment.
NCI-60 Human Tumor Cell Lines Screen was performed using the standard one-dose NCI protocol, which is described in more detail at https://dtp.cancer.gov/discovery_development/nci-60/default.htm.
Compounds with GIPRCNT values below 10 were considered active. Activity score was based on GIPRCNT using the following formula: […]
Score is 0 for GIPRCNT values of 100 or above, 50 for GIPRCNT values of 0, and 100 for GIPRCNT values of -100.

**Q.** Which growth does the source give for `CN1C2CCC1[C@@H](COC(=O)c1ccccc1)[C@@H](O)C2` (stereo not given in full) here?
**A.** 105% (inactive)

**Q.** Which growth does the source give for `O=C1CN2CCC1CC2` here?
**A.** 101% (inactive)

**Q.** Which growth does the source give for `CCOP(=O)(NC)OCC` here?
**A.** 108% (inactive)

**Q.** Which growth does the source give for `C[C@]12CC[C@H]3[C@@H](C[C@@H]4SC(Nc5ccccc5)=N[C@@]45C/C(=N/O)CC[C@]35C)[C@@H]1CCC2=O` here?
**A.** 60.4% (inactive)

**Q.** `CCCCS(=O)(=O)Cl` was tested. Which growth did it give?
**A.** 110% (inactive)

**Q.** `CCCCCCCCCCCCCCCC[N+](C)(C)C` was tested. Which growth did it give?
**A.** 19.4% (inactive)

**Q.** With `Cc1ccc(C(=O)O[C@H](C(=O)O)[C@H](OC(=O)c2ccc(C)cc2)C(=O)O)cc1` as the molecule, how does the growth read?
**A.** 106% (inactive)

**Q.** `O=NN1CCCCC1` was tested. Which growth did it give?
**A.** 101% (inactive)

**Q.** How did the growth turn out when `CC(C)c1cccc(C(C)C)c1O` was run?
**A.** 104% (inactive) and 105% (inactive)

**Q.** With `O=C(Cc1ccccc1)NC(O)C(Cl)(Cl)Cl` (stereo not given) as the molecule, how does the growth read?
**A.** 120% (inactive)

**Q.** How did the growth turn out when `CN(C)c1ccc(N)cc1` was run?
**A.** 99.5% (inactive) and 64.9% (inactive)

**Q.** Which growth does the source give for `N#CCCc1ccccc1` here?
**A.** 98.4% (inactive)

**Q.** Which growth does the source give for `CCOP(=O)(OCC)C(=O)N(CC)CC` here?
**A.** 105% (inactive)

**Q.** `C#Cc1cccc(Nc2nc(Cl)nc3cc(NC(=O)CF)ccc23)c1` was tested. Which growth did it give?
**A.** 92.5% (inactive)

**Q.** `COc1ccc(C(C#N)C(C)=O)cc1` (stereo not given) was tested. Which growth did it give?
**A.** 99.8% (inactive)

**Q.** With `C[C@]12CC[C@@H](OC(=O)N(CCCl)N=O)C[C@@H]1CC[C@@H]1[C@@H]2CC[C@]2(C)C(=O)CC[C@@H]12` as the molecule, how does the growth read?
**A.** 21.7% (inactive)

**Q.** How did the growth turn out when `COCC1OC2OC3C(COC)OC(OC4C(COC)OC(OC5C(COC)OC(OC6C(COC)OC(OC7C(COC)OC(OC8C(COC)OC(OC1C(O)C2O)C(O)C8O)C(O)C7O)C(O)C6O)C(O)C5O)C(O)C4O)C(O)C3O` (stereo not given) (tested in a mixture with another compound) was run?
**A.** 107% (inactive)

**Q.** For `CNC(=O)Oc1ccc(Cl)cc1SSc1cc(Cl)ccc1OC(=O)NC`, which growth is on record?
**A.** 87.2% (inactive)

**Q.** With `O=C(O)c1ccc(=O)[nH]c1` as the molecule, how does the growth read?
**A.** 100% (inactive) and 106% (inactive)

**Q.** How did the growth turn out when `CC1=C2[C@H]3OC(=O)[C@@H](C)[C@@H]3CC[C@@]2(C)C=CC1=O` was run?
**A.** 95.7% (inactive)

**Q.** With `O=C(O)C(Br)CBr` (stereo not given) as the molecule, how does the growth read?
**A.** 97.4% (inactive)

**Q.** Which growth does the source give for `C[C@H](O)CCC(=O)c1ccoc1` here?
**A.** 114% (inactive)

**Q.** Which growth does the source give for `CC[C@H](C)[C@H](NC(=O)[C@H]1CCCCN1C)C(=O)N(C)[C@H](C(=O)NC12CC(C(=O)N[C@@H](Cc3ccccc3)C[C@H](C)C(=O)OC)(C1)C2)C(C)C` here?
**A.** 106% (inactive)

**Q.** For `CC[C@H](C)[C@H](NC(=O)CN(C)C)C(=O)N(C)[C@H](C[C@@H](OC(C)=O)c1nc(C(=O)NC23CC(C(=O)OC)(C2)C3)cs1)C(C)C`, which growth is on record?
**A.** 46.9% (inactive)

**Q.** How did the growth turn out when `Cc1cc(N(CCCl)CCCl)ccc1C=Nc1ccc(-c2csc(-c3ccccc3)n2)cc1` was run?
**A.** 80.5% (inactive)

**Q.** Which growth does the source give for `CN1CCC2(CC1)C(C#N)C(=O)NC(=O)C2C#N` (stereo not given) here?
**A.** 110% (inactive)

**Q.** With `CC[CH2][Sn]([Cl])([Cl])[CH2]CC.Oc1ccccc1C=NCCN=Cc1ccccc1O` as the molecule, how does the growth read?
**A.** 47.8% (inactive) and 29.3% (inactive)

**Q.** `O=S1(=O)OCCO1` was tested. Which growth did it give?
**A.** 99.2% (inactive)

**Q.** `CCOC(=O)c1cncn1C(C)c1ccccc1` (stereo not given) was tested. Which growth did it give?
**A.** 102% (inactive)

**Q.** Which growth does the source give for `CCN1C(=O)NC(=O)C(C)(N2C(=O)c3c(F)c(F)c(F)c(F)c3C2=O)C1=O` (stereo not given) here?
**A.** -57.7% (active)

**Q.** For `O=[N+]([O-])c1cc(Br)c(O)c(Br)c1`, which growth is on record?
**A.** 118% (inactive)

**Q.** For `CC(C)CCC1C(=O)NC(=O)NC1=O`, which growth is on record?
**A.** 100% (inactive)

**Q.** Which growth does the source give for `Cc1nc2ccccc2c(=O)n1-c1ccccc1F` here?
**A.** 104% (inactive)

**Q.** How did the growth turn out when `O=C(CBr)OCCOC(=O)CBr` was run?
**A.** 83% (inactive)

**Q.** With `O=C(O)C1C(C(=O)O)C2(Cl)C(Cl)=C(Cl)C1(Cl)C2(Cl)Cl` (stereo not given) as the molecule, how does the growth read?
**A.** 99.9% (inactive)

**Q.** Which growth does the source give for `C/C(=C(\c1ccc(OCCN2CCOCC2)cc1)c1ccc(OC(=O)Cc2ccccc2)cc1)c1ccc(Cl)cc1` here?
**A.** 112% (inactive)

**Q.** With `O=C(O)c1cc([N+](=O)[O-])cc([N+](=O)[O-])c1` as the molecule, how does the growth read?
**A.** 105% (inactive)

**Q.** `CC(Oc1ccc(-c2ccccc2)cc1)C(=O)O` (stereo not given) was tested. Which growth did it give?
**A.** 104% (inactive)

**Q.** Which growth does the source give for `O=[N+]([O-])c1ccc(CI)cc1` here?
**A.** 65.5% (inactive)

**Q.** Which growth does the source give for `O=C1NC(=O)C(=Cc2ccccc2)C(=O)N1` here?
**A.** 99.5% (inactive) and 112% (inactive)

From PubChem BioAssay (NCI)
